Test results as given in PubChem BioAssay (EPA / NIEHS).
The source holds several records for some structures; these can differ, active in one and inactive in another. Activity calls are given as the source filed them. How the source made its calls: active means hit-call score of the fitted dose curve at least 0.9, where 1 is the maximum; inactive means score below 0.9.

Assays:
[1] = read-out: Tissue Factor, F3 (gene 2152); assay: BSK_CASM3C_TissueFactor: BioMAP Diversity Plus: CASM3C Assay for Tissue Factor Biomarker Activity (AID 2283052); conditions: primary human coronary artery smooth muscle cells; actives raise or lower the signal;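 further: cell surface tissue factor protein level read by ELISA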
[2] = read-out: Interferon-gamma inducible Protein 10 (IP10), CXCL10 (gene 3627); assay: BSK_hDFCGF_IP10: BioMAP Diversity Plus: hDFCGF Assay for Interferon-gamma inducible Protein 10 (IP10) Biomarker Activity (AID 2283053); conditions: primary human foreskin fibroblasts; actives raise or lower the signal
Procedure, shortened: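 Primary foreskin fibroblasts, human; 24 h compound exposure; IP-10 by ELISA; bidirectional fit vs DMSO.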

[3] = read-out: Urokinase-type plasminogen activator receptor (uPAR), PLAUR (gene 5329); assay: BSK_CASM3C_uPAR: BioMAP Diversity Plus: CASM3C Assay for Urokinase-type plasminogen activator receptor (uPAR) Biomarker Activity (AID 2283054); conditions: primary human coronary artery smooth muscle cells; actives raise or lower the signal;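 further: cell-surface uPAR protein level quantified by ELISA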
[4] = read-out: Vascular cell adhesion molecule 1 (VCAM1), VCAM1 (gene 7412); assay: BSK_CASM3C_VCAM1: BioMAP Diversity Plus: CASM3C Assay for Vascular cell adhesion molecule 1 (VCAM1) Biomarker Activity (AID 2283055); conditions: primary human coronary artery smooth muscle cells; actives raise or lower the signal;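 further: VCAM-1 protein level quantified by ELISA on the cells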
[5] = read-out: Collagen III, COL3A1 (gene 1281); assay: BSK_hDFCGF_CollagenIII: BioMAP Diversity Plus: hDFCGF Assay for Collagen III Biomarker Activity (AID 2283056); conditions: primary human foreskin fibroblasts; actives raise or lower the signal
Procedure, shortened: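 ELISA read-out of collagen III from human skin fibroblast cultures sampled 24 h post-dosing. Values were derived by bidirectional fitting relative to the DMSO vehicle control.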

[6] = read-out: Epidermal growth factor receptor (EGFR), EGFR (gene 1956); assay: BSK_hDFCGF_EGFR: BioMAP Diversity Plus: hDFCGF Assay for Epidermal growth factor receptor (EGFR) Biomarker Activity (AID 2283057); conditions: primary human foreskin fibroblasts; actives raise or lower the signal
Procedure, shortened: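 hDFCGF system, primary human foreskin fibroblasts; compound 24 h; EGFR measured by ELISA; DMSO = negative control/baseline; bidirectional fitting.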

[7] = read-out: Interleukin-8 (IL8), CXCL8 (gene 3576); assay: BSK_hDFCGF_IL8: BioMAP Diversity Plus: hDFCGF Assay for Interleukin-8 (IL8) Biomarker Activity (AID 2283058); conditions: primary human foreskin fibroblasts; actives raise or lower the signal
Procedure, shortened: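 Cells used are human skin primary fibroblasts. Chemical is added, cultures run 24 h, then IL-8 is quantified by ELISA, and gain or loss versus DMSO control is fitted in both directions.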

[8] = read-out: Macrophage colony-stimulating factor (MCSF), CSF1 (gene 1435); assay: BSK_hDFCGF_MCSF: BioMAP Diversity Plus: hDFCGF Assay for Macrophage colony-stimulating factor (MCSF) Biomarker Activity (AID 2283060); conditions: primary human foreskin fibroblasts; actives raise or lower the signal
Procedure, shortened: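 Primary human foreskin fibroblasts dosed with chemical; 24 h later, M-CSF quantified by ELISA; curves fitted in both directions vs DMSO negative control.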

[9] = BSK_hDFCGF_SRB: Viability Assessment in the BioMAP Diversity Plus: hDFCGF Assay (AID 2283061); conditions: primary human foreskin fibroblasts;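 further: cells exposed to compound for 24 h before the read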
Procedure, shortened: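 Readout is SRB absorbance at 560 nm, reflecting total protein in parallel cultures of human foreskin fibroblasts harvested 24 h after chemical dosing. Activity was fitted bidirectionally relative to DMSO.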

[10] = read-out: TIMP metallopeptidase inhibitor 1 (TIMP1), TIMP1 (gene 7076); assay: BSK_hDFCGF_TIMP1: BioMAP Diversity Plus: hDFCGF Assay for TIMP metallopeptidase inhibitor 1 (TIMP1) Biomarker Activity (AID 2283062); conditions: primary human foreskin fibroblasts; actives raise or lower the signal
Procedure, shortened: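 Human skin fibroblasts (primary), hDFCGF system; compound exposure 24 h; TIMP-1 by ELISA; bidirectional fit vs DMSO negative control; overt cytotoxicity by SRB in parallel wells.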

[11] = read-out: Monokine induced gamma interferon (MIG), CXCL9 (gene 4283); assay: BSK_hDFCGF_MIG: BioMAP Diversity Plus: hDFCGF Assay for Monokine induced gamma interferon (MIG) Biomarker Activity (AID 2283063); conditions: primary human foreskin fibroblasts; actives raise or lower the signal
Procedure, shortened: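 Chemicals were added to primary human foreskin fibroblast cultures, which were sampled 24 h later. MIG levels were then quantified by ELISA and responses fitted in both directions relative to DMSO.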

[12] = read-out: Matrix Metallopeptidase 1 (MMP1), MMP1 (gene 4312); assay: BSK_hDFCGF_MMP1: BioMAP Diversity Plus: hDFCGF Assay for Matrix Metallopeptidase 1 (MMP1) Biomarker Activity (AID 2283064); conditions: primary human foreskin fibroblasts; actives raise or lower the signal
Procedure, shortened: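 Primary human foreskin fibroblasts in the hDFCGF system were dosed with test chemical, and MMP1 was measured by ELISA 24 h later. Values come from bidirectional curve fitting against the DMSO baseline.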

[13] = read-out: Vascular cell adhesion molecule 1 (VCAM1), VCAM1 (gene 7412); assay: BSK_hDFCGF_VCAM1: BioMAP Diversity Plus: hDFCGF Assay for Vascular cell adhesion molecule 1 (VCAM1) Biomarker Activity (AID 2283065); conditions: primary human foreskin fibroblasts; actives raise or lower the signal;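 on AC50: VCAM-1 protein level quantified by ELISA after 24 h chemical exposure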
Procedure, shortened: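 Human foreskin fibroblast primary cells, chemical exposure 24 h; VCAM-1 by ELISA; bidirectional fit, DMSO = negative control/baseline.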

[14] = read-out: Plasminogen activator inhibitor-1 (PAI1), SERPINE1 (gene 5054); assay: BSK_hDFCGF_PAI1: BioMAP Diversity Plus: hDFCGF Assay for Plasminogen activator inhibitor-1 (PAI1) Biomarker Activity (AID 2283066); conditions: primary human foreskin fibroblasts; actives raise or lower the signal
Procedure, shortened: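 Primary dermal fibroblasts (human foreskin), hDFCGF system; compound 24 h; PAI-1 by ELISA; bidirectional fit vs DMSO control.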

[15] = read-out: Intercellular Adhesion Molecule 1 (ICAM1), ICAM1 (gene 3383); assay: BSK_KF3CT_ICAM1: BioMAP Diversity Plus: KF3CT Assay for Intercellular Adhesion Molecule 1 (ICAM1) Biomarker Activity (AID 2283067); conditions: primary human keratinocytes with fibroblasts; actives raise or lower the signal
Procedure, shortened: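 ICAM-1 levels are measured by ELISA 24 h after dosing a primary human co-culture of keratinocytes and foreskin fibroblasts. Activity in either direction is fitted relative to DMSO vehicle.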

[16] = read-out: Interferon-gamma inducible Protein 10 (IP10), CXCL10 (gene 3627); assay: BSK_KF3CT_IP10: BioMAP Diversity Plus: KF3CT Assay for Interferon-gamma inducible Protein 10 (IP10) Biomarker Activity (AID 2283068); conditions: primary human keratinocytes with fibroblasts; actives raise or lower the signal
Procedure, shortened: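 In a primary skin co-culture of keratinocytes and fibroblasts, IP-10 is quantified by ELISA at 24 h after dosing. SRB staining of parallel wells monitors overt toxicity. Curves are fitted both directions against DMSO.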

[17] = BSK_KF3CT_SRB: Viability Assessment in the BioMAP Diversity Plus: KF3CT Assay (AID 2283069); conditions: primary human keratinocytes with fibroblasts;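 further: total protein by sulforhodamine B staining as a cytotoxicity measure; read 24 h after compound addition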
Procedure, shortened: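 Human primary keratinocyte plus foreskin fibroblast co-culture exposed to chemicals for 24 h. Total protein measured by 0.1% sulforhodamine B staining after 10% TCA fixation, read at 560 nm; bidirectional fitting versus DMSO baseline.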

[18] = read-out: Interleukin-1 alpha (IL1a), IL1A (gene 3552); assay: BSK_KF3CT_IL1a: BioMAP Diversity Plus: KF3CT Assay for Interleukin-1 alpha (IL1a) Biomarker Activity (AID 2283070); conditions: primary human keratinocytes with fibroblasts; actives raise or lower the signal
Procedure, shortened: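 Human keratinocyte plus foreskin fibroblast primary co-culture, sampled 24 h after chemical dosing. IL-1a measured by ELISA; responses fitted bidirectionally against DMSO baseline (negative control), so gain or loss of signal both count.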

[19] = read-out: TIMP metallopeptidase inhibitor 2 (TIMP2), TIMP2 (gene 7077); assay: BSK_KF3CT_TIMP2: BioMAP Diversity Plus: KF3CT Assay for TIMP metallopeptidase inhibitor 2 (TIMP2) Biomarker Activity (AID 2283071); conditions: primary human keratinocytes with fibroblasts; actives raise or lower the signal
Procedure, shortened: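 Cells: human keratinocytes co-cultured with foreskin fibroblasts. Treat with chemical, 24 h. Measure TIMP-2 by ELISA; fit curves bidirectionally vs DMSO baseline.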

[20] = BSK_hDFCGF_Proliferation: Cell Proliferation Assessment in the BioMAP Diversity Plus: hDFCGF Assay (AID 2283059); conditions: primary human foreskin fibroblasts;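 further: curves fitted for both rise and fall of signal versus DMSO baseline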
Procedure, shortened: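 Primary human foreskin fibroblasts, sub-confluent; […]; 10% TCA fix, 0.1% SRB stain, A560 total protein. Gain/loss fitted bidirectionally vs DMSO control.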

Measured: AC50

COC(=O)CSc1cc(N=c2sc(=O)n3n2CCCC3)c(F)cc1Cl
not listed: [20]
inactive: all other assays above

CC(C)CCCCCCc1ccc(O)cc1
active: [1] 26.9 µM | [2] 9.75 µM | [3] 31.8 µM | [4] 33.8 µM | [5] 9.95 µM | [6] 12.2 µM | [7] 11.7 µM | [20] 7.24 µM | [8] 8.61 µM | [9] 10.2 µM | [10] 11.9 µM | [11] 8.13 µM | [12] 9.57 µM | [13] 9.07 µM | [14] 11.1 µM | [15] 7.58 µM | [16] 9.35 µM | [17] 5.35 µM | [18] 8.32 µM | [19] 6.18 µM

CCOC(=O)COc1cc(-n2ncc(C(F)(F)F)c(C)c2=O)c(F)cc1Cl
not listed: [20]
inactive: all other assays above

COC(=O)c1ccc(I)cc1S(=O)(=O)NC(=O)Nc1nc(C)nc(OC)n1
not listed: [20]
inactive: all other assays above

S=C([S-])NCCNC(=S)[S-].[Mn+2]
active: [2] 30.7 µM | [5] 29.1 µM | [6] 0.149 µM | [8] 25.8 µM | [11] 32.4 µM | [12] 4.73 µM | [14] 16.4 µM | [16] 27.4 µM
not listed: [13] | [15] | [20]
inactive: all other assays above

CCC(O)=C1C(=O)CC(C(=O)O)CC1=O (stereo not drawn)
not listed: [20]
inactive: all other assays above

CCCN(CCC)C(=O)SCC
active: [16] 36.1 µM
inactive: [1] | [2] | [3] | [4] | [6] | [7] | [20] | [8] | [9] | [10] | [11] | [12] | [13] | [14] | [15] | [16] | [17] | [18] | [19]
